MARV entry inh: qHTS for inhibitors of binding or entry into cells for Marburg Virus; AID 540276, 2011; Potency, µM (titrated, usually from 37.8 µM), without a hit: top-dose activity change, negative = inhibition, actives largely listed as inhibitors; Marburg virus pseudotyped entry inhibition, cell reporter; 1.8% of 300,000 active; calls by dose curve; tested in HEK293 cells
Sm TGR inh: qHTS Assay for the Inhibitors of Schistosoma Mansoni Peroxiredoxins. Schistosoma mansoni thioredoxin glutathione reductase (TGR), Q962Y6. 3% of 360,000 active. Potency, µM (highest dose often 114 µM), without a hit: at the top dose activity change, negative = inhibition, most hits filed as inhibitors. AID 485364, 2010. purified TGR, DTNB reduction, TNB absorbance 405 nm; active = well fitted inhibition curve with a large enough effect; inconclusive = small, poorly fitted or top-dose-only effect; inactive = no such curve, though single readings can be large or run the other way; note: nearly all actives have a fitted effect of over 60% in size
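First, TGR (20 nM dispensed) and NADPH were mixed with compound. Second, a 15 min room-temperature incubation followed. Third, further NADPH and then DTNB were added to start the reaction. Finally, TNB absorbance was monitored kinetically.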
Lassa entry inh: qHTS for Inhibitors of binding or entry into cells for Lassa Virus | Lassa virus pseudotype entry inhibition, cell reporter | Potency, µM (top dose mostly 37.9 µM), for the others: at the top dose activity change, negative = inhibition, most hits filed as inhibitors | 1.2% of 300,000 active | AID 540256, 2011; calls by dose curve; tested in HEK293 cells; note: nearly all actives have a fitted effect of over 50% in size
Vaccinia Venus: qHTS for Stage-Specific Inhibitors of Vaccinia Orthopoxvirus: Venus Reporter Primary qHTS. Vaccinia virus Venus reporter expression, fluorescence. Potency, µM (highest dose often 36.5 µM), inactives show at the top dose activity change, negative = inhibition, usual class: inhibitors. 0.46% of 330,000 active; calls by dose curve; tested in A549 cells; note: nearly all actives have a fitted effect of over 30% in size
Vaccinia mCherry: qHTS for Stage-Specific Inhibitors of Vaccinia Orthopoxvirus: mCherry Reporter Primary qHTS | 0.63% of 310,000 active | AID 720579, 2013 | Vaccinia virus mCherry reporter infection, fluorescence | Potency, µM (series often up to 36.5 µM), for the others: at the top dose activity change, negative = inhibition, most hits filed as inhibitors; calls by dose curve; tested in A549 cells; note: nearly all actives have a fitted effect of over 35% in size
FMDV inh: High Throughput Screening for Foot and Mouth Disease Virus Antivirals; FMDV antiviral cell-based qHTS; Potency, µM (highest dose often 57.9 µM), inactives show at the top dose activity change, negative = inhibition, usual class: inhibitors; 1.2% of 410,000 active; AID 1159524, 2015; calls by dose curve; tested in HEK293T cells; note: read-out not given here; nearly all actives have a fitted effect of over 45% in size
Active calls of the source: *; i = inactive; u = inconclusive; x = not tested or not shown; [ ] = remark or other dose. A selection: hits, their analogues and other compounds. The true share with any hit is near 5.4%. % is set by controls: 0 for no effect and ±100 for the full control effect; potency is the fitted concentration of half-maximal effect.

SMILES	MARV entry inh	Sm TGR inh	Lassa entry inh	Vaccinia Venus	Vaccinia mCherry	FMDV inh
COc1ccccc1OCCCCN1CCN(C(c2ccccc2)c2ccccc2)CC1	u	-24%	18µM*	u	u	-30%
CCOc1cc(NC(=S)NCC2CCCO2)c(OCC)cc1NC(=O)c1cccc(C)c1 (stereo not drawn)	1.6µM*	-10%	u	x	x	3.2µM*
COc1ccc(N(CC(=O)NCc2ccco2)S(C)(=O)=O)cc1Cl	11%	79µM*	12%	x	x	4%
CN1CCN(c2cc(N3CCN(C(=O)c4ccco4)CC3)c3c4c(onc24)-c2ccccc2C3=O)CC1	x	10µM*	x	x	x	u
CCOc1ccccc1NC(=O)Cn1nnc2sc(-c3ccccc3)cc2c1=O	-8%[46.1 µM]	-10%	20%[46.1 µM]	-18%	-11%	-8%
OCC[C@@H]1C[C@@H](O)[C@H](O)[C@]2(OCc3ccccc32)O1	x	-1%	x	8%	i	-2%
COc1ccc(Nc2oc(COc3cccc(C)c3)nc2C#N)cc1	u	-15%	11µM*	-9%	-19%	27%
O=C(C1CCCN(S(=O)(=O)c2cccc3nsnc23)C1)N1CCN(c2ccccc2Cl)CC1 (stereo not drawn)	4µM*	-2%	u	-16%	-28%	25µM*
O=C1CCCC2=C1C(c1ccc(Cl)cc1)N=C(Nc1nc3ccccc3o1)N2 (stereo not drawn)	x	x	x	-13%	-13%	x
Oc1c(C(c2ccccc2F)N2CCN(Cc3ccccc3)CC2)sc2nc(-c3ccco3)nn12 (stereo not drawn)	x	6%	1%[46.1 µM]	-2%	-3%	22%
COc1cc(/C=N\Nc2nc3ccccc3[nH]2)cc(OC)c1OC	13µM*	6%	-7%	-27%	-5%	-18%
O=C(Nc1ccccc1N1CCN(C(=O)c2ccccc2)CC1)c1ccc(Cl)cc1	u	1%	u	-16%	-13%	-23%
Cc1ccc(NC(=O)CSc2nccn2-c2ccccc2)cc1	x	2%	-2%[46.1 µM]	0%	i	33%
CC[C@H](C(=O)OCCN(CC)CC)c1ccccc1	2%	x	x	x	x	x
O=C(Nc1ccc(NC(=O)c2ccc(Br)cc2)c(Cl)c1)c1ccc(Br)cc1	x	-6%	7%[46.1 µM]	1%	-7%	14%
CCN=C(N/N=C/c1ccc([N+](=O)[O-])cc1)SC	22%	45µM*	19%	x	x	24%
C=C1CN2C(=NC(c3ccccc3)C(C(=O)OC)=C2C)O1 (stereo not drawn)	0%[14.2 µM]	x	x	x	x	x
CN(C)c1ccc(/C=C/c2nc3ccccc3s2)cc1	2µM*	10%	2.2µM*	-19%	-21%	5µM*
COC(=O)[C@H](Cc1ccccc1)N(Cc1ccc(C)cc1)S(C)(=O)=O	x	x	x	-28%	-13%	x
COc1ccc(CNC(=O)c2cc3c(=O)n(C)c4ccccc4c3n2C)cc1	2%[46.1 µM]	2%	-10%[46.1 µM]	5%	3%	-2%
CCOC(=O)N/N=C(C)/C=C/c1ccccc1	19%	6%	-1%	0%	i	16%
O=C(CN1C(=O)NC2(CCCC2)C1=O)Oc1ccc2ccc(=O)oc2c1	x	56µM*	x	x	x	-6%
COc1ccccc1N1CCN(C(=O)c2ccc3c(c2)N(Cc2ccccc2)C(=O)c2ccccc2S3(=O)=O)CC1	8.9µM*	4%	-23%[46.1 µM]	-14%	-15%	4%
CCN1CCN(Cc2ccc(NC(=O)c3ccc(C)c(NC(=O)c4nccn4C)c3)cc2C(F)(F)F)CC1	x	10%	x	u	-10%	0%
COc1ccc(C)cc1-n1nnnc1SCc1cc(=O)n2cc(C)ccc2n1	3%[46.1 µM]	0%	u	-20%	-17%	16µM*
SMILES	MARV entry inh	Sm TGR inh	Lassa entry inh	Vaccinia Venus	Vaccinia mCherry	FMDV inh
CC(C)CCn1c(=O)c2ccccc2n2c(CN3CCCC3)nnc12	17%[46.1 µM]	6%	3%[46.1 µM]	-6%	i	-2%
O=c1c2oc3ccccc3c2n(Cc2cccc(F)c2)c(=O)n1Cc1ccco1	x	-31%	18%[46.1 µM]	-11%	-13%	u
CC(C)c1ccccc1NC(=O)Nc1nc(C(N)Cc2ccc(C(F)(F)F)cc2)cs1 (stereo not drawn)	x	x	x	u	u	-23%
CN(C)CC1CCC/C(=C/c2ccc(Cl)cc2)C1=O (stereo not drawn)	-3%	x	u	-12%	i	40µM*
O=C1CSC(=S)N1/N=C/c1ccc2c(c1)OCCO2	u	7.1µM*	5%[46.1 µM]	9%	-26%	u
CCOC(=O)C(NC(=O)c1ccccc1Cl)(Nc1sc2c(c1C(N)=O)CCC2)C(F)(F)F (stereo not drawn)	2%	40µM*	x	x	x	u
Cc1c(O)c(=O)n(-c2ccccc2)n1C	x	11µM*	x	-11%	-10%	-20%
FC(F)(F)c1ccccc1-c1nc(NC2CCNCC2)c2ccccc2n1	x	x	x	x	x	-14%
CN1CCN(c2ccc(Cl)cc2NC(=O)c2cccc(S(=O)(=O)N(C)C)c2)CC1	u	4%	0%	-21%	-29%	x
COCc1cc(N2CCN(c3ccccc3F)CC2)nc(-c2ccccc2)n1	15%[46.1 µM]	u	-2%	-1%	-11%	-11%
COc1cc(NC(=O)Cn2ccsc2=N)c(C)cc1[N+](=O)[O-]	u	-33%	u	x	x	-23%
O=C(CC1C(=O)NCCN1Cc1ccc(F)cc1Cl)NCc1ccon1 (stereo not drawn)	x	13µM*	x	x	x	u
CC1C(=O)N(Cc2cn(CCC3OCCCO3)nn2)CCS(=O)(=O)N1Cc1ccc(-c2ccc(Cl)cc2)cc1 (stereo not drawn)	x	x	x	u	-18%	11µM*
CCN(CC)c1ccc(-c2nnc(SCC(=O)Nc3ccccc3C#N)n2-c2ccccc2)cc1	u	-27%	11µM*	u	x	u
Cc1ccc(S(=O)(=O)n2ccc(OC(=O)c3cccs3)n2)cc1	x	6.3µM*	x	-13%	i	-10%
CN(c1ccccc1)S(=O)(=O)c1ccc(NC(=O)c2nc(S(C)(=O)=O)ncc2Cl)cc1	u	1.3µM*	u	-6%[7.34 µM]	-8%[7.34 µM]	11µM*
COC(=O)c1ccc(/C=C/c2nc3ccccc3c(=O)[nH]2)cc1	u	4%	u	-4%	-11%	18%
CC(C)(C)NC(=O)C(c1ccc(O)cc1)N(C(=O)CCC(=O)Nc1nccs1)c1cccc(F)c1 (stereo not drawn)	2.3µM*	6%	0%[46.1 µM]	-2%	1%	16%
COc1ccc(C2=NN3C(C2)c2ccccc2OC3c2cccs2)cc1 (stereo not drawn)	u	u	-8%	-10%	-5%	62%
COC(=O)c1c[nH]c2c1-c1cc(C(=O)OCc3ccccc3)n(S(=O)(=O)c3ccc(C)cc3)c1C(=O)C2=O	-16%	x	u	2.2µM*	u	7.9µM*
